# Where “and” joins values, the source holds several entries; their conditions need not be identical. Equal entries are not always repeated. Where a structure was tested more than once in an assay, its records may differ in their call. Calls of active or inactive are those of the source. Rule as the data show it, unless noted: active = inhibition above about 80%; inactive = the rest.
# Columns and labels:
# [1] = hESC survival regulators, cell-based (AID 493140; call rule not given here;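 also: cells exposed to compounds for four days before counting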); settings: human embryonic stem cell survival screen; stronger effect = higher value
# [2] = liver-stage malaria parasite growth inhibition, primary screen, cell-based, HepG2, luciferase luminescence, HepG2 viability (AID 624349; in the data active = parasite load remaining mostly below about 12%, no sharp cut-off; inactive = mostly above about 10%;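 also: 100% = mean of DMSO negative control wells on the same plate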); settings: P. berghei liver stage in HepG2, luciferase luminescence, concentration not given here; parasite load remaining: stronger effect = lower value; viability: measured here: HepG2 viability without parasites
# [3] = sensitizers of A549 cells to miR-34 induction, primary screen, imaging, A549 dox-inducible miR-34, nuclei and caspase counts (AID 1347080;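 active = compounds whose cell count with miR-34 switched on is under 0.7 times the count with it off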); settings: A549 miR-34 inducible, Hoechst nuclei count, 48 h
# [4] = survival rescue of mitochondrial mutant cells in low glucose, primary screen, MELAS cybrids, Rieske KO mouse fibroblasts, CellTiter-Glo (AID 1508586;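 active = mean z-score across replicates of 1.96 or higher in either the MELAS or the Rieske mutant cell line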;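 also: z relative to plate mean and SD of compound and empty wells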)
# [5] = LFS_MB_P medulloblastoma growth inhibition, cell-based, chromothripsis tumors, cisplatin or BGB combos (AID 1671449); settings: LFS_MB_P medulloblastoma cells;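 also: cells exposed for 96 hours; 0% = vehicle DMSO and 100% = killing by high DMSO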
# [6] = HDN33 neuroblastoma growth inhibition, cell-based, chromothripsis tumors, cisplatin or BGB combos (AID 1671450); settings: HDN33 neuroblastoma cells, stronger effect = higher value;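 also: cells exposed to compound for four days; 0% = vehicle DMSO and 100% = cell killing by high DMSO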
# [7] = ICB984 medulloblastoma cell growth inhibition, synergistic combos for chromothripsis tumors, cisplatin or BGB combos (AID 1671451; call rule not given here;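 also: cells exposed for 96 hours before readout; 0% = vehicle DMSO and 100% = killing by high DMSO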); settings: ICB984 medulloblastoma cells, drug combinations, stronger effect = higher value
# [8] = LFS_MB_1R medulloblastoma cell growth inhibition, synergistic combos for chromothripsis tumors, cisplatin or BGB combos (AID 1671452); settings: LFS_MB_1R medulloblastoma cells, stronger effect = higher value;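 also: cells exposed for 96 hours before readout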
# [9] = HTB85 osteosarcoma cell growth inhibition, synergistic combos for chromothripsis tumors, BGB or cisplatin IC20 combos (AID 1671453); settings: HTB85 osteosarcoma cells, drug combinations, stronger effect = higher value;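 also: cells exposed for 96 hours before readout; 0% = vehicle DMSO and 100% = high DMSO killing control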
# [10] = CRL2098 osteosarcoma cell growth inhibition, synergistic combos for chromothripsis tumors, BGB or cisplatin IC20 combos (AID 1671454); settings: CRL2098 osteosarcoma cells, drug combinations, stronger effect = higher value;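 also: cells exposed for 96 h before readout; 0% = vehicle DMSO and 100% = killing by high DMSO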
# [11] = HD-MB03 medulloblastoma cell growth inhibition, synergistic combos for chromothripsis tumors, BGB or cisplatin IC20 combos (AID 1671455; in the data active = inhibition above about 83%;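 also: 0% = vehicle DMSO and 100% = high DMSO as cytotoxic control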); settings: HD-MB03 medulloblastoma cells, stronger effect = higher value
# [12] = UWB1.289 ovarian carcinoma cell growth inhibition, synergistic combos for chromothripsis tumors, BGB or cisplatin combos (AID 1671456); settings: UWB1.289 ovarian carcinoma cells, stronger effect = higher value;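 also: cells exposed to compound for four days; 0% = vehicle DMSO and 100% = killing by high DMSO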
# [13] = LFS_MB_2R medulloblastoma cell growth inhibition, synergistic combos for chromothripsis tumors, cisplatin combos (AID 1671457); settings: LFS_MB_2R medulloblastoma cells, stronger effect = higher value;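 also: cells exposed to compound for four days before readout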
# [14] = MDA-MB-436 breast carcinoma cell growth inhibition, synergistic combos for chromothripsis tumors, BGB or cisplatin combos (AID 1671458; call rule not given here;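 also: cells exposed for 96 hours; 0% = vehicle DMSO and 100% = killing by high DMSO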); settings: MDA-MB-436 breast carcinoma growth inhibition, drug combinations, stronger effect = higher value
# [15] = UWB1.289_BRCA1 ovarian cancer growth, cell-based, BGB or cisplatin combinations (AID 1671459); settings: UWB1.289 BRCA1 ovarian carcinoma, drug combinations, stronger effect = higher value
# [16] = human astrocyte viability loss, single and combined drugs, cytotoxicity control for chromothriptic childhood tumor combination screen, cell-based, BGB or cisplatin IC20 combos (AID 1671460); settings: Human astrocytes, drug combinations, stronger effect = higher value;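 also: cells exposed to compounds for 96 hours before viability readout; 0% = vehicle and 100% = killing control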
# [17] = growth inhibition of BT084 medulloblastoma cells, cell-based, ICGC_MB145, cisplatin and BGB IC40 combos (AID 1671461); settings: drug combinations, stronger effect = higher value;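 also: cells exposed to drugs for 96 hours; 0% = vehicle DMSO and 100% = high DMSO full killing control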
# [18] = growth inhibition of RCMB18 medulloblastoma cells, cell-based, cisplatin and BGB IC40 combos (AID 1671462); settings: stronger effect = higher value;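 also: cells exposed to compound for four days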
# [19] = growth inhibition of CRL1545 osteosarcoma cells, cell-based, cisplatin and BGB IC20 combos (AID 1671464); settings: stronger effect = higher value;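 also: cells exposed to compound for 96 hours before readout; 0% = vehicle DMSO and 100% = high DMSO killing control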
# [20] = stronger effect = lower value, cell number ratio, induced over uninduced
# [21] = measured here: relative caspase fold change +Dox/-Dox
# [22] = measured here: total cells with miR-34 induction, stronger effect = lower value
# [23] = measured here: total cells without miR-34 induction
# [24] = MELAS cybrid survival, CellTiter-Glo 48 h, stronger effect = higher value
# [25] = Rieske KO mouse fibroblast survival, CellTiter-Glo 72 h
# [26] = measured here: combination with BGB IC40, at 0.05 µM
# [27] = measured here: with BGB IC20 combination, at 0.5 µM
# [28] = measured here: with cisplatin IC20 combination, at 0.5 µM
# [29] = measured here: combination with cisplatin, at 0.5 µM
# [30] = measured here: combination with cisplatin, at 5 µM
structure (smiles),measurement,setting,value
C[C@@H]1C[C@H]2[C@@H]3C[C@H](F)C4=CC(=O)C=C[C@]4(C)[C@@]3(Cl)[C@@H](O)C[C@]2(C)[C@H]1C(=O)COC(=O)C(C)(C)C,survival,[1],4.25 (inactive)
same,parasite load remaining,[2],85.6% (inactive)
same,viability,[2],86.4%
same,fold change,[3]; [20],0.917 (inactive)
same,fold change,[3]; [21],0.704
same,cell count,[3]; [22],6960
same,cell count,[3]; [23],7580
same,z-score,[4]; [24],-0.991 (inactive)
same,z-score,[4]; [25],-0.15
CC=C1NC(=O)C2CSSCCC=CC(CC(=O)NC(C(C)C)C(=O)N2)OC(=O)C(C(C)C)NC1=O (stereo not drawn),fold change,[3]; [20],0.776 (inactive)
same,fold change,[3]; [21],0.484
same,cell count,[3]; [22],596
same,cell count,[3]; [23],768
same,z-score,[4]; [24],0.102 (inactive)
same,z-score,[4]; [25],-3.68
same,inhibition,"[5]; at 0.5 µM, stronger effect = higher value",-10.7% (inactive) and 88% (active)
same,inhibition,"[5]; measured here: combination with BGB IC20, at 0.005 µM",24.5% and 60%
same,inhibition,"[5]; measured here: combination with BGB IC40, at 0.005 µM",2.54% and 37.2%
same,inhibition,[5]; [26],74.1% and 67.4%
same,inhibition,"[5]; measured here: combination with cisplatin, at 0.5 µM, stronger effect = higher value",10.9% and 123%
same,inhibition,"[5]; measured here: combination with cisplatin, at 5 µM, stronger effect = higher value",118% and 111%
same,inhibition,"[6]; BGB combo, at 5 µM",99.8% and 99.9%
same,inhibition,[6]; at 0.5 µM,99.7% (active) and 99.8% (active)
same,inhibition,"[6]; cisplatin combo, at 5 µM",99.8% and 99.9%
same,inhibition,[6]; [27],99.7% and 99.8%
same,inhibition,[6]; [28],99.8% and 99.9%
same,inhibition,"[6]; single agent, at 5 µM",99.9%
same,inhibition,"[7]; BGB IC20 combo, at 0.005 µM",90.4% and 84.4%
same,inhibition,"[7]; BGB IC40 combo, at 0.005 µM",97.9% and 97.5%
same,inhibition,"[7]; BGB IC40 combo, at 0.05 µM",97% and 97.5%
same,inhibition,[7]; at 0.5 µM,-17.2% (inactive) and 63.7% (inactive)
same,inhibition,"[7]; cisplatin combo, at 0.05 µM",96.8% and 97.9%
same,inhibition,"[7]; cisplatin combo, at 0.5 µM",-7.95% and 70.2%
same,inhibition,"[7]; cisplatin combo, at 5 µM",85.1% and 97.2%
same,inhibition,"[7]; measured here: 5 uM single agent, at 5 µM",81.2% and 80.4%
same,inhibition,[8]; at 0.5 µM,95.1% (active) and 99.5% (active)
same,inhibition,[8]; [26],91.6% and 93.4%
same,inhibition,[8]; [29],100% and 110%
same,inhibition,[8]; [30],98.8% and 99.1%
same,inhibition,[9]; at 0.5 µM,99.8% (active)
same,inhibition,"[9]; measured here: with BGB IC20, at 0.5 µM",99.8%
same,inhibition,"[9]; measured here: with BGB IC20, at 5 µM",99.9%
same,inhibition,"[9]; measured here: with cisplatin IC20, at 0.5 µM",99.9% and 99.8%
same,inhibition,"[9]; measured here: with cisplatin IC20, at 5 µM",99.9%
same,inhibition,"[9]; single agent, at 5 µM",99.9%
same,inhibition,[10]; at 0.5 µM,94.7% (active) and 97.3% (active)
same,inhibition,"[10]; measured here: combination with BGB at IC20, at 0.5 µM",91% and 95.3%
same,inhibition,"[10]; measured here: combination with cisplatin at IC20, at 0.5 µM",96.7% and 99.1%
same,inhibition,[11]; at 0.5 µM,99.8% (active) and 99.9% (active)
same,inhibition,"[11]; measured here: combo with BGB at IC20, at 0.5 µM",99.8%
same,inhibition,"[11]; measured here: combo with cisplatin at IC20, at 0.5 µM",99.8% and 100%
same,inhibition,[12]; at 0.5 µM,97.4% (active) and 98.3% (active)
same,inhibition,"[12]; measured here: inhibition with BGB combination, at 0.05 µM",65.5% and 83.9%
same,inhibition,"[12]; measured here: inhibition with cisplatin combination, at 0.05 µM",79.2% and 89.7%
same,inhibition,[13]; at 0.5 µM,88.5% (active) and 90.2% (active)
same,inhibition,[13]; [29],99.4% and 104%
same,inhibition,[13]; [30],102% and 106%
same,inhibition,[14]; at 0.5 µM,71.3% (inactive) and 68.4% (inactive)
same,inhibition,"[14]; measured here: BGB combination, at 0.5 µM",57.2% and 55.5%
same,inhibition,"[14]; measured here: BGB combination, at 5 µM",70.4% and 77.6%
same,inhibition,"[14]; measured here: cisplatin combination, at 0.5 µM",73.2% and 67.4%
same,inhibition,"[14]; measured here: cisplatin combination, at 5 µM",84.8% and 85.1%
same,inhibition,"[15]; BGB combination, concentration series, at 5 µM",118% and 126%
same,inhibition,[15]; at 0.5 µM,106% (active) and 109% (active)
same,inhibition,"[15]; cisplatin combination, concentration series, at 5 µM",131% and 130%
same,inhibition,[16]; at 0.5 µM,102% (active) and 101% (active)
same,inhibition,"[16]; measured here: combo with BGB IC20, at 0.5 µM",105% and 103%
same,inhibition,"[16]; measured here: combo with cisplatin IC20, at 0.5 µM",101%
same,inhibition,[17]; at 0.5 µM,93.8% (active) and 102% (active)
same,inhibition,"[17]; cisplatin combination, at 0.5 µM",102% and 101%
same,inhibition,"[17]; cisplatin combination, at 5 µM",106%
same,inhibition,"[17]; measured here: BGB IC40 combination 0.05 uM, at 0.05 µM",99.6% and 96.6%
same,inhibition,"[17]; single agent, at 5 µM",106% and 108%
same,inhibition,[18]; at 0.5 µM,90.4% (active) and 89.4% (active)
same,inhibition,"[18]; cisplatin combo, at 5 µM",96% and 97.2%
same,inhibition,"[18]; measured here: BGB IC40 combination, at 0.05 µM",78.9% and 79.8%
same,inhibition,[18]; [29],92.6% and 90.7%
same,inhibition,"[18]; single agent, at 5 µM",96.6% and 90.8%
same,inhibition,[19]; at 0.5 µM,96% (active) and 96.3% (active)
same,inhibition,[19]; [27],97% and 96.3%
same,inhibition,[19]; [28],95.4% and 96.2%
same,inhibition,"[19]; single agent, at 0.05 µM",89.7% and 93.3%
same,inhibition,"[19]; single agent, at 5 µM",97.8% and 96.3%

# — PubChem BioAssay
